Compounds with a hit are over-represented: about 3.2% of the library has one in this group of screens.
FMDV antiviral – High Throughput Screening for Foot and Mouth Disease Virus Antivirals | Potency, µM (doses to about 57.9 µM), for inactives: at the highest dose activity change, negative = inhibition, hits mostly inhibitors | FMDV antiviral cell-based qHTS | actives 1.2% (n = 410,000) | AID 1159524, 2015; calls by dose curve; tested in HEK293T cells; further: read-out not given here; nearly all actives have a fitted effect of over 45% in size
Marburg entry inh – qHTS for inhibitors of binding or entry into cells for Marburg Virus | Potency, µM (top dose mostly 37.8 µM), for inactives: at the highest dose activity change, negative = inhibition, most hits filed as inhibitors | Marburg virus pseudotyped entry inhibition, cell reporter | actives 1.8% (n = 300,000); calls by dose curve; tested in HEK293 cells
LASV entry inh – qHTS for Inhibitors of binding or entry into cells for Lassa Virus | Lassa virus pseudotype entry inhibition, cell reporter | Potency, µM (titrated, usually from 37.9 µM), for the others: top-dose activity change, negative = inhibition, actives largely listed as inhibitors | actives 1.2% (n = 300,000) | AID 540256, 2011; calls by dose curve; tested in HEK293 cells; further: nearly all actives have a fitted effect of over 50% in size
VACV mCherry inh – qHTS for Stage-Specific Inhibitors of Vaccinia Orthopoxvirus: mCherry Reporter Primary qHTS. actives 0.63% (n = 310,000). Potency, µM (doses to about 36.5 µM), for inactives: at the top dose activity change, negative = inhibition, most hits filed as inhibitors. Vaccinia virus mCherry reporter infection, fluorescence. AID 720579, 2013; calls by dose curve; tested in A549 cells; further: nearly all actives have a fitted effect of over 35% in size
VACV Venus inh – qHTS for Stage-Specific Inhibitors of Vaccinia Orthopoxvirus: Venus Reporter Primary qHTS; actives 0.46% (n = 330,000); Vaccinia virus Venus reporter expression, fluorescence; AID 720580, 2013; Potency, µM (top dose mostly 36.5 µM), for the others: top-dose activity change, negative = inhibition, usual class: inhibitors; calls by dose curve; tested in A549 cells; further: nearly all actives have a fitted effect of over 30% in size
An asterisk follows results filed as active; i = inactive; ? = inconclusive; nt = not tested or not shown; ! = not active in a repeat; [ ] = another dose, or the depositor's remark. On the % scale 0 is the no-effect control and ±100 the full control effect; potency means the concentration at half of the fitted maximal effect.

SMILES	FMDV antiviral	Marburg entry inh	LASV entry inh	VACV mCherry inh	VACV Venus inh
COc1cccc(N2CCN(c3ncnc4c3nc3n4CCCCC3)CC2)c1	11µM*	nt	?	?	?
O=C(CN1CCSC1=O)Nc1ccc(N2CCOCC2)cc1	16%	19%[46.1 µM]	10%	-14%	6%
CN(Cc1ccco1)c1ncncc1-c1ccc2c(c1)OCO2	-3%	nt	nt	nt	nt
Cn1nc(-c2ccncc2)nc2c(=O)n(C)c(=O)nc1-2	nt	nt	nt	0.89µM*	1µM*
COc1cc(O)cc2c1C(=O)O[C@@H](C)CCCC(=O)CCCCC2	-11%	nt	nt	nt	nt
COc1ccc(S(=O)(=O)N2CCN(CCCOc3ccc(F)cc3)CC2)cc1OC	?	10µM*	?	-9%	-23%
C=CCNc1nc(Cl)nc(Nc2cc(Cl)ccc2OC)n1	-12%	13µM*	3%	-14%	-4%
CCc1c(C)sc(NC(=O)CN2CCN(C(=O)c3ccco3)CC2)c1C(=O)OC	?	?	3.5µM*	-8%	-18%
O=C(Cn1ncc2c(Cl)cccc21)NCc1cccc(Br)c1	11%	2%[46.1 µM]	-24%[46.1 µM]	-18%	-18%
CCOC(=O)c1cccc(Nc2ncnc3ccccc23)c1	40µM*	?	-22%	nt	?
Cc1ccc(/C=C/C(=O)OCC(=O)NCc2cccs2)o1	22%	18%[46.1 µM]	-26%[46.1 µM]	-29%	15%
CCO[C@H]1OC(C(=O)N2CCOCC2)=C[C@@H](C2CC2)[C@@H]1CCCO	0%	nt	nt	-11%	-18%
CCCNc1nc2c(c(=O)n(C)c(=O)n2C)n1CCc1ccccc1	14µM*	?	?	nt	nt
C[C@]12CCC3[C@@H](CC[C@@H]4C[C@H](O)CC[C@]34C)[C@@H]1CCC2=O (stereo not given in full)	-1%	nt	nt	i	-18%
Cc1cccc(C)c1NC(=O)C(=O)NCC(c1cccnc1)N1CCc2ccccc21 (stereo not given)	-30%	nt	2%[46.1 µM]	-13%	-18%
COc1ccc(C(=O)N2CCN(CCc3ccccc3)CC2)cc1[N+](=O)[O-]	-19%	-14%	-6%	-25%	-17%
O=C(c1cc(-c2ccccc2)n[nH]1)N1CCc2c([nH]c3ccccc23)C1c1ccccn1 (stereo not given)	-30%	5.6µM*	?	?	?
CC(=O)Oc1ccccc1N(C(C)=O)S(=O)(=O)c1ccc2ccccc2c1	13%	?	12%	i	-2%
Cc1c(C(=O)NCc2ccc(Cl)c(Cl)c2)sc(=O)n1Cc1ccc(S(=O)(=O)N(C)C)cc1	22µM*	nt	nt	-6%	-18%
Cc1cc(C)cc(NC(=O)[C@H](NC(=O)[C@@H]2Cc3ccccc3CN2)c2ccccc2)c1	-16%	1.4µM*	30%[46.1 µM]	-20%	-11%
Cc1ccccc1-[n+]1c(-c2ccccc2)cc(-c2ccccc2)cc1-c1ccccc1	10µM*	nt	nt	-2%	?
CNCCCC1c2ccccc2C=Cc2ccccc21	-17%	3.5µM*	?	-10%	?
Cc1ccc(NC(C)C(=O)N/N=C/c2ccc([N+](=O)[O-])s2)cc1 (stereo not given)	-4%	?	?	?	?
CC1(C)CN(CCc2ccccc2)C(=O)[C@@H]1CC(=O)Nc1ccccc1	nt	nt	-4%[46.1 µM]	nt	nt
Cc1cc2c(c(=O)n1Cc1ccccc1)[C@H]1O[C@](CCCCN3C(=O)c4ccccc4C3=O)(Cc3cc(C#N)ccc31)O2	nt	8%[14.2 µM]	nt	nt	nt
SMILES	FMDV antiviral	Marburg entry inh	LASV entry inh	VACV mCherry inh	VACV Venus inh
CCCn1c(C)cc(C(=O)Cn2nnc3ccccc3c2=O)c1C	0%	14µM*	?	i	-6%
CCN(CC)S(=O)(=O)c1ccc(N2CCN(S(=O)(=O)c3ccccc3)CC2)nc1	-10%	3%[46.1 µM]	7%	-5%	-28%
Cc1ccc(-n2nc(CO)c(C(=O)NCCc3ccccc3)n2)cc1C	-6%	0%[46.1 µM]	?	-7%	-6%
CCCOc1ccc(/C=N/NC(=S)Nc2ccccc2[N+](=O)[O-])c(O)c1	?	?	8.2µM*	2.8µM*	?
CCN(CC)S(=O)(=O)c1cc(NC(=O)c2cc(-c3ccccn3)nc3ccccc23)ccc1C	-29%	nt	nt	nt	nt
COc1ccc(NC(=O)C(=O)NCCc2sc(-c3ccc(Cl)cc3)nc2C)cc1	14%	nt	12%[46.1 µM]	23%	3%
CCNC(=S)N(CCc1c(C)[nH]c2ccc(Cl)cc12)Cc1ccco1	?	?	7.9µM*	?	-16%
CCC1(C2CCN(C(=O)c3cc4ccccc4o3)CC2)NC(=O)N(CCc2scnc2C)C1=O (stereo not given)	14%	nt	nt	-18%	-10%
CCCCNC(=O)c1cnn2c(C)c(Cc3c(C)cc(C)cc3C)c(C)nc12	16µM*	nt	?	-15%	?
COc1cc(CNC(C)C23CC4CC(CC(C4)C2)C3)ccc1OCC(=O)NC(C)(C)C (stereo not given)	-9%	6.3µM*	?	?	-23%
COc1ccc(C(CCNC(C)c2ccccc2)C(C)C)cc1 (stereo not given)	28%	?	?	-15%	-24%
O=C(CN1CCCCC1)Nc1cc(Cl)ccc1Cl	32%	14%	6%	1%	-3%
CC(C)[C@H]1COCCS(=O)(=O)N1Cc1cccc(Cl)c1	-9%	nt	nt	-15%	-24%
O=c1c(-c2ccc(F)cc2)nc2cnc(Oc3ccccc3)nc2n1C1CC1	-2%	nt	nt	nt	nt
O=C(COc1ccccc1Cl)OCc1cc(=O)n2nc(C3CCCCC3)sc2n1	1%	nt	-10%[46.1 µM]	-8%	-4%
Cc1c(Nc2cc(Cl)c3nonc3c2[N+](=O)[O-])c(=O)n(-c2ccccc2)n1C	14µM*	?	?	?	28µM*
Cc1ccc(C2CC(c3ccccc3)=NN2C(=S)Nc2ccccc2)o1 (stereo not given)	-16%	?	4µM*	nt	?
O=C(NC(Cc1ccccc1)C(=O)N1CCN(c2ccc(F)cc2)CC1)c1ccccc1 (stereo not given)	-15%	nt	nt	3%	-23%
NCC(c1ccccc1)(c1ccccc1)c1ccccc1	-25%	7.9µM*	1%	-22%	-26%
CCOc1cc(-c2ccc3c(c2)OCO3)cc(=[O+]CC)c2c(C)oc(C)c12	nt	nt	nt	-18%	14%
Cc1cccc(OCC(=O)Nc2ccc3c(c2)nc(CN2CCCCC2)n3C)c1	13µM*	?	?	-9%	-31%
C=C(C)COc1ccc(-c2n[nH]c(C)c2-c2ccc(OC)c(OC)c2)c(O)c1	?	?	0.63µM*	?	?
Cc1ccc(CNC(=O)CCCn2nc(C)c3c(C)n(-c4ccccc4)nc3c2=O)cc1	7.1µM*!	nt	20%[46.1 µM]	-25%	-10%
CCN(CC)S(=O)(=O)c1cccc(NC(=O)COC(=O)c2[nH]c(C)c(C(C)=O)c2C)c1	11µM*	nt	nt	-28%	?
Cc1ccc2c(c1)C1CN(C)CCC1N2C(=O)CCCN1C(=O)c2cccc3cccc(c23)C1=O (stereo not given)	-3%	7.9µM*	7%	27%	-4%
O=C1N[C@@H](Cc2ccccc2)COC(=O)[C@@H](Cc2ccc(F)cc2)C/C=C\C[C@@H]1CC(=O)N(CCO)Cc1ccccc1	?	nt	nt	?	13µM*
CCN(CC)S(=O)(=O)c1ccc2c(c1)c(=O)c(C(=O)NCc1ccc3c(c1)OCO3)cn2C	nt	13%	4%	nt	nt
CCCN1CCN(CCCNC(=O)c2cc3c(Cl)nc4ccccc4c3s2)CC1	-20%	?	3%[46.1 µM]	12%	1%

High-throughput results (PubChem BioAssay)
